Experimental findings from ChEMBL document CHEMBL1201862, “PubChem BioAssay data set” (2004) are described below.

Each structure is given as a SMILES string. Where only a bound is given, the exact number is not on record here.

In this assay the target is Beta Lactamase (Pseudomonas aeruginosa) (UniProt Q932Y6). Description: Late stage assay provider results from the probe development efforts to identify selective inhibitors of VIM-2 metallo-beta-lactamase: VIM-2-transformed E. coli growth inhibition in the presence of imipenem (synergy). The assay is classed as functional.

On to `O=c1[nH]c2c(s1)[C@H](c1cccnc1)[C@H]1C3CC[C@@H](C3)[C@H]1S2`, for which the MIC was > 100 µM (active).
